Source: PubChem (several laboratories)
FAS-TE inh – blocks the thioesterase domain of human fatty acid synthase | P49327 | recombinant FAS-TE, OMFH fluorogenic substrate, fluorescence endpoint | inhibition, % at 15 µM | 360,000 tested, 0.67% active;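 active means compounds whose normalised, plate-corrected inhibition of enzyme fluorescence in the single-dose primary screen is 50% or more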
ADAM10 inh – ADAM10 inhibition, QFRET primary screen; O14672; AID 720582; inhibition, % at 7 µM; recombinant ADAM10, EDANS/DABCYL FRET peptide cleavage, 3 h; 370,000 tested, 0.62% active;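 active means inhibition above a per-campaign cutoff equal to the mean of compounds falling between control-based bounds plus 3 SD, cut at about 20% in these data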
Target sequence (O14672 214-748 limits assumed): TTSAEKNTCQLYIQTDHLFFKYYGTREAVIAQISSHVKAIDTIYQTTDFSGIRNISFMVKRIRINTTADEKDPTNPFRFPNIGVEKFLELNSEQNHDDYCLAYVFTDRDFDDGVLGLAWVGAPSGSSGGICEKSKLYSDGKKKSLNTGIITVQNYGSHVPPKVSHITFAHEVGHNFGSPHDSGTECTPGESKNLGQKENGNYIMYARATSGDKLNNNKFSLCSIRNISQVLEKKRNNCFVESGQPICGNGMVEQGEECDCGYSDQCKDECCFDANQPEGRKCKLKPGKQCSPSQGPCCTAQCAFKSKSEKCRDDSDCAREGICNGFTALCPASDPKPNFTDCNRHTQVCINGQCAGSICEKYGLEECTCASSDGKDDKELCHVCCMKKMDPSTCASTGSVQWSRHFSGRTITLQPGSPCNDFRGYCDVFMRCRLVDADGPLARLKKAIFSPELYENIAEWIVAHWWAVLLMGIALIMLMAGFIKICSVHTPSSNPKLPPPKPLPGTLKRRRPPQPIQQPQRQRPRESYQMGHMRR
ADAM17 inh – ADAM17 inhibition, QFRET primary screen; P78536; 370,000 tested, 0.83% active; inhibition, % at 6.95 µM; recombinant ADAM17, EDANS/DABCYL FRET peptide cleavage; AID 720648;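 active means inhibition above the mean of compounds lying between control limits plus 3 SD, set per campaign, cut at about 8.5% in these data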
GRIN3A LBD mod – modulators (binders) of human NR3A ligand-binding domain; NR3A LBD differential scanning fluorimetry, Tm shift; 0% = protein alone, 100% = glycine-bound protein; Tm shift relative to glycine control, % at 25 µM; 340,000 tested, 2.5% active; AID 1259313;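 active means melting temperature shift of at least 10% of the positive control shift, at one fixed dose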
aDG glyco act – alpha-DG glycosylation activation | Pro5-aDG cells, alpha-DG glycosylation AlphaScreen (IIH6); 0% Pro5, 100% B10-LARGE cell signal | activation, % at 10 µM | 360,000 tested, 0.22% active | AID 624168;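 active means activation of at least 8% versus controls, or a plate z-score of at least 8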;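 further: Pro5 are CHO cells carrying HIG-tagged alpha-DG that lacks glycosylation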
ADAM10 counter – counter-screen for ADAM17 exosite inhibitors: inhibitors of human ADAM10; AID 743256; 2,900 tested, 47% active; inhibition, % at 6.95 µM; recombinant ADAM10, EDANS/DABCYL FRET peptide cleavage, 3 h; shares compounds with ADAM17 inh;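 active means mean inhibition over the triplicate runs exceeds the activity threshold set in the earlier primary screen, cut at about 20% in these data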
ADAM17 confirm – human ADAM17 inhibition, confirmation; recombinant ADAM17, EDANS/DABCYL QFRET peptide cleavage; inhibition, % at 6.95 µM; AID 743257; shares compounds with ADAM17 inh; 2,900 tested, 65% active;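 active means mean inhibition across replicates above the hit cutoff set in the primary screen, cut at about 8.5% in these data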
Each line names hits and unclear results; the compound was inactive in the other large screens (follow-up assays come after a bar, where shown). In the library only some 4% were active in any assay of this set; here they are far more common.

Cc1ccc(-c2nc(=O)[nH]c3ccccc23)cc1	none
CN1C(C(=O)NCCc2cccs2)CC2Cn3c(nc4cc5ccccc5cc43)C21 (stereo not given)	none
Cc1ccc(Cl)cc1N(CC(=O)Nc1cccc(N(C)S(C)(=O)=O)c1)S(C)(=O)=O	none
Cc1nnsc1NC(=O)OCc1ccc(Cl)cc1Cl	ADAM17 inh 10 | ADAM10 counter inactive | ADAM17 confirm inactive
CCn1c(-c2ccc(F)cc2)n[nH]c1=S	none
O=C(C(=O)N1CCC(c2ccccc2)CC1)c1ccc(F)c(F)c1	none (no result: FAS-TE inh, GRIN3A LBD mod)
Cc1ccc(NC(=O)c2csc(-c3ccccc3)c2C)cc1	none
O=C(COC(=O)/C=C/c1ccc2c(c1)OCO2)NCc1ccccc1	none
Cc1nc(C)c(-c2ccnc(/N=C/NO)n2)s1	none
COc1ccc(OC)c(Nc2ccc(Nc3cc(OC)ccc3OC)nn2)c1	ADAM17 inh 18 | ADAM10 counter inactive | ADAM17 confirm inactive
COc1cc(C(=O)C(=O)N2CCN(c3ccc(C)cc3)CC2)cc2ccccc12	none (no result: FAS-TE inh, GRIN3A LBD mod)
O=C(c1ccccc1)c1ccc(C(=O)N2CCN(c3ccc(O)cc3)CC2)cc1	ADAM17 inh 8.7 | ADAM10 counter inactive | ADAM17 confirm inactive
O=C(/C=C/c1cccs1)Nc1ccc(N2CCOCC2)c(S(=O)(=O)Nc2ccccc2Cl)c1	ADAM17 inh 11 | ADAM10 counter inactive | ADAM17 confirm inactive
Cc1ccc(NC(=O)C(OC(=O)c2ccccc2Cl)c2ccccc2)cc1Cl (stereo not given)	ADAM17 inh 9.3, GRIN3A LBD mod 19 | ADAM10 counter 31 | ADAM17 confirm 21
COC(=O)c1nn(-c2ccccc2)c(Sc2ccc(Br)cc2)c1/C=N/O	ADAM17 inh 11 | ADAM10 counter inactive | ADAM17 confirm inactive
COc1cccc(C(=O)COc2cccc(NC(=O)c3ccco3)c2)c1	ADAM17 inh 9.2 | ADAM10 counter inactive | ADAM17 confirm inactive
NCCCC[C@H]1CNC(=O)C(=O)N1CCc1cccc(F)c1	none
CC(C)(C)NC(=S)Nc1cccc(C(F)(F)F)c1	none
N#C/C(=N/Nc1ccc([N+](=O)[O-])cc1)C(=N)N1CCCCC1	none
Cc1cc(C)nc(NC(=O)C(c2ccccc2)c2ccccc2)n1	ADAM17 inh 8.7 | ADAM10 counter inactive | ADAM17 confirm inactive
COC(=O)c1ccc(-n2c(C)cc(C(=O)CSc3ccc(NC(C)=O)cc3)c2C)cc1	ADAM17 inh 9.0 | ADAM10 counter 22 | ADAM17 confirm 16
CC(NC(=O)COC(=O)C1(C)CC1(Cl)Cl)c1ccccc1 (stereo not given)	ADAM17 inh 8.8 | ADAM10 counter 30 | ADAM17 confirm 9.5
Cc1cc(NC(=O)CSc2nnc(C)n2-c2ccccc2)no1	none
CC(C(=O)O/N=C(\N)c1cccnc1)c1ccc([N+](=O)[O-])cc1 (stereo not given)	none
COc1cc2nc(NCC3CCCO3)n3nc(-c4cccnc4)nc3c2cc1OC (stereo not given)	none
O=C(NNC(=O)C12CC3CC(CC(C3)C1)C2)c1cccc([N+](=O)[O-])c1	none
O=S(=O)(c1cccc(Cl)c1)N1CCN(S(=O)(=O)c2ccc3c(c2)OCCO3)CC1	ADAM17 inh 10 | ADAM10 counter inactive | ADAM17 confirm inactive
O=C(NCCn1cc(SCc2ccccc2)c2ccccc21)c1ccccc1F	ADAM17 inh 10 | ADAM10 counter inactive | ADAM17 confirm 9.2
COc1ccccc1NS(=O)(=O)c1cc(NC(=O)c2cccs2)ccc1N1CCCC1	ADAM17 inh 10 | ADAM10 counter inactive | ADAM17 confirm inactive
O=C(CSc1nnc(-c2ccccc2)n1-c1ccc(Cl)cc1)NN=Cc1c[nH]c2ccccc12	ADAM17 inh 11 (no result: FAS-TE inh, GRIN3A LBD mod, aDG glyco act) | ADAM10 counter 29 | ADAM17 confirm 12
CC1CN(S(=O)(=O)c2ccc(NC(=O)c3cc(-c4ccccc4O)n[nH]3)cc2)CC(C)O1 (stereo not given)	ADAM10 inh 24, ADAM17 inh 12, GRIN3A LBD mod 36 | ADAM10 counter inactive | ADAM17 confirm 14
Cc1[nH]c2ccccc2c1/C=N/n1cnnc1	none
CN(Cc1ccc(OC(F)F)cc1)C(=O)c1ccc(S(=O)(=O)N(C)c2ccccc2)cc1	none
COc1cc(C)c(C)cc1S(=O)(=O)N1CCN(Cc2ccc3c(c2)OCO3)CC1	ADAM17 inh 8.8 | ADAM10 counter 23 | ADAM17 confirm 9.3
O=C(NNc1ccccc1Br)C(=O)n1ccc2ccccc21	ADAM17 inh 9.5 | ADAM10 counter inactive | ADAM17 confirm inactive
O=[N+]([O-])c1ccc(O)c(/C=N/n2cnnc2)c1	ADAM17 inh 9.2 | ADAM10 counter inactive | ADAM17 confirm inactive
Cc1onc(-c2ccccc2Cl)c1C(=O)Nc1ccc2c(c1)OCO2	ADAM17 inh 10 | ADAM10 counter inactive | ADAM17 confirm inactive
Cc1nc(NC(=O)CSc2nc3ccccc3s2)sc1C(=O)N(C)C	ADAM17 inh 10 | ADAM10 counter inactive | ADAM17 confirm inactive
CCOc1ccc(-n2c(SCc3cccc4ccccc34)nnc2-c2ccc(C)cc2)cc1	none (no result: FAS-TE inh, GRIN3A LBD mod, aDG glyco act)
Cc1cc(NC(=O)CCSc2ccccc2)ccc1Br	ADAM17 inh 9.2 | ADAM10 counter 22 | ADAM17 confirm 14
CC(C)CC1NC(=O)c2cc(Cl)ccc2-n2c1nc1cc(F)ccc1c2=O (stereo not given)	ADAM17 inh 8.7 (no result: FAS-TE inh, GRIN3A LBD mod, aDG glyco act) | ADAM10 counter inactive | ADAM17 confirm inactive
CCOC(=O)N1CCN(S(=O)(=O)c2ccc(C(=O)NNc3nc4c(C)cccc4s3)cc2)CC1	none
O=C(NCc1ccco1)/C(=C/c1ccc(F)cc1)NC(=O)c1ccccc1	none
S=C(NCc1ccco1)Nc1ccc(Cl)c(Cl)c1	ADAM17 inh 10.0, GRIN3A LBD mod 11 | ADAM10 counter inactive | ADAM17 confirm inactive
Cc1ccc(S(=O)(=O)/N=C2/NC(=O)/C(=C/c3cc([N+](=O)[O-])ccc3O)S2)cc1	ADAM17 inh 8.6, GRIN3A LBD mod 28 | ADAM10 counter inactive | ADAM17 confirm inactive
Clc1ccc(CN2CCN(c3ncc(Cc4ccccc4)cn3)CC2)cc1	none (no result: FAS-TE inh, GRIN3A LBD mod, aDG glyco act)
